# Screening data from PubChem BioAssay.
# HCV inh: HCV inhibition; Huh7.5.1 HCVcc-Cre infection, luciferase reporter, 44 h; Potency, µM (top dose mostly 41.8 µM), for inactives: top-dose activity change, negative = inhibition, actives largely listed as inhibitors; 340,000 compounds, 3.4% hits; AID 651820; active = well fitted inhibition curve with a large enough effect; inconclusive = small, poorly fitted or top-dose-only effect, or another doubt; inactive = no such curve, though single readings can be large or run the other way; also: potency is read from the fitted curve at half-maximal effect
#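 Compounds are dispensed onto cells plated 4 h earlier at 1,000 per well, with HCVcc-Cre virus (about 0.5 moi) added next. Following 44 h of culture, luminescent signal is measured for 15 sec after 15 min with substrate at room temperature.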
# Lassa entry inh: inhibitors of Lassa virus binding or cell entry; 300,000 compounds, 1.2% hits; Potency, µM (series often up to 37.9 µM), inactives show top-dose activity change, negative = inhibition, most hits filed as inhibitors; Lassa virus pseudotype entry inhibition, cell reporter; calls by dose curve; tested in HEK293 cells; also: potency is read from the fitted curve at half-maximal effect; nearly all actives have a fitted effect of over 50% in size
# HCMV inh: inhibitors of human cytomegalovirus. activity change, negative = inhibition, % at 57.5 µM. 410,000 compounds, 4.5% hits. HFF cells, HCMV-luciferase reporter, 72 h; hits give low values. AID 1259415; in the data active = activity change below about -60%; inconclusive = no clear call, values can overlap the other calls; inactive = above about -39%
#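 Human foreskin fibroblasts infected with luciferase-reporter HCMV at MOI 1 PFU/cell, compounds at two doses. Luciferase measured 72 h post infection; normalized to buffer-only basal and Salinomycin (10uM) controls.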
# FMDV antiviral: foot and mouth disease virus antiviral activity; FMDV antiviral cell-based qHTS; Potency, µM (highest dose often 57.9 µM), inactives show top-dose activity change, negative = inhibition, most hits filed as inhibitors; 410,000 compounds, 1.2% hits; AID 1159524; calls by dose curve; tested in HEK293T cells; also: read-out not given here; potency is read from the fitted curve at half-maximal effect; nearly all actives have a fitted effect of over 45% in size
# MARV entry inh: Marburg virus entry inhibition; Marburg virus pseudotyped entry inhibition, cell reporter; Potency, µM (doses to about 37.8 µM), without a hit: at the top dose activity change, negative = inhibition, most hits filed as inhibitors; 300,000 compounds, 1.8% hits; AID 540276; calls by dose curve; tested in HEK293 cells; also: potency is read from the fitted curve at half-maximal effect
# Numbers without * were called inactive; ? = inconclusive; . = no result shown; ! = a repeat was not active; [ ] = dose if it differs, or a comment. Rows were chosen to be rich in hits. Some 7.9% of all compounds tested hit in one or more screens of this group. % is scaled to controls: 0 for no effect and ±100 for the full control effect.
SMILES,HCV inh,Lassa entry inh,HCMV inh,FMDV antiviral,MARV entry inh
O=c1c2ccccc2nc2n1CCS2(=O)=O,12%,?,14,32µM*,23%[46.1 µM]
CCOC(=O)c1ccccc1NC(=O)CN1CCCN(Cc2cccc(Cl)c2)S1(=O)=O,.,?,?,-10%,.
NC(=O)C1CCN(c2ccc(C(F)(F)F)cn2)CC1,14%,.,20,23%,1%[46.1 µM]
COc1ccc(Nc2cc(C)nc3ncnn23)c(OC)c1,23%,.,76,5%,0%
O=C(Nc1c(C(=O)N2CCC(N3CCCCC3)CC2)oc2ccccc12)c1ccc(F)cc1,13µM*,.,-31,24%,.
O=C(Nc1nc(-c2cc(F)ccc2F)cs1)c1ccccn1,?,15%,-37,45%,7%[46.1 µM]
Cc1c(CN(C)C(=O)c2cc(-c3ccccc3)nc3ccc(Br)cc23)cnn1C,.,?,2,-17%,?
S=P(N1CCCCCC1)(N1CC1)N1CC1,7%,?,6,-15%,7.1µM*
COc1ccc(OC(=O)C(C)N2C(=O)c3ccccc3C2=O)cc1 (stereo not drawn),-1%,?,7,5%,12%
O=S(=O)(c1ccccc1)N(C[C@@H](O)CN1CCCCC1)c1ccccc1,.,.,.,.,-10%[46.1 µM]
COc1ccc(Oc2nc3c(c(=O)n(C)c(=O)n3C)n2C)cc1,0%,.,-37,-10%,.
COc1ccc2nc(NC(=O)c3ccc(F)cc3)sc2c1,-25%,-1%[46.1 µM],29,17%,?
Cc1ccc(-c2csc(NC(=S)NC(=O)/C=C/c3ccco3)n2)cc1,13µM*,?,-37,15%,?
O=C(NC(=O)c1c(Cl)cccc1Cl)Nc1ccc(Oc2cccnc2)nc1,0%,-5%,-25,-10%,-9%
O=C(Nc1cccc(Cl)c1)Nc1cccc(C(=O)O)c1,14%,?,61,14µM*,?
Cc1ccc(CSc2nc(=O)c3c(n2C)NC(=O)CC3c2ccc(OC(C)C)cc2)cc1 (stereo not drawn),.,12%[46.1 µM],6,-25%,-21%[46.1 µM]
CCCCN(CCCC)CCNC(=O)CSCc1ccc(C)cc1,-9%,-11%[46.1 µM],?,?,7.1µM*
CC(=O)Oc1ccc(-c2csc(Nc3ccc(Cl)cn3)n2)cc1,11µM*,.,-8,23%,.
COc1cc(OC)cc(C(=O)N[C@H](C(=O)OCc2cc(=O)oc3cc(C)ccc23)C(C)C)c1,?,-1%,1,33%,?
CC1=CC(C)(C)N(C(=O)CCl)c2cc(C)ccc21,?,9%[46.1 µM],-27,-28%,?
O=Cc1c(Sc2ccccc2)nc2ccccn2c1=O,-8%,?,43,?,?
Cc1nc(NCc2c(F)cccc2F)sc1-c1ccn(CCN2CCOCC2)n1,.,.,.,-11%,.
COc1cc(-c2nc(C(=O)NCC3CCCO3)cc3c2[nH]c2ccccc23)cc(OC)c1OC (stereo not drawn),3.5µM*,.,18,?,.
COC(=O)c1cccc(C(=O)NCc2nc(-c3ccccc3NC(C)=O)oc2C)c1,.,.,.,14%,.
O=C(Nc1cccnc1)c1ccc(N2CCOCC2)c([N+](=O)[O-])c1,?,.,59,2%,.
SMILES,HCV inh,Lassa entry inh,HCMV inh,FMDV antiviral,MARV entry inh
CCOc1ccc(OCc2cccc(C(=O)N3CCCC3)c2)cc1,-5%,?,195,.,?
CCOc1cccc(/C=N/NC(=O)c2cc(-c3cccn3C)n[nH]2)c1O,11µM*,22µM*,-38,13%,?
CCN(CC)CCN1C(=O)c2ccccc2NC1c1ccc(N(C)C)cc1 (stereo not drawn),12%,-21%,24,3.2µM*,-6%[46.1 µM]
CN(C)CCCN1c2ccccc2Sc2ccccc21,-18%[8.37 µM],?,?,?,18µM*
CCc1ccc(OC(=O)Cc2ccc(OC)c(S(=O)(=O)N3CCOCC3)c2)cc1,10%,.,-98*,-4%,.
Cc1ccc(OCCOCCn2c(-c3ccc(Cl)cc3)nc3ccccc3c2=O)cc1,.,-8%[46.1 µM],8,-20%,2%[46.1 µM]
COC(=O)c1cc(-c2ccccc2)sc1NC(=O)CN1C(=O)c2ccccc2C1=O,?,3%,-64*,2%,-1%
Cc1c(-c2ccccc2)c(=O)oc2c(CN3CCN(C)CC3)c(O)ccc12,.,9%[46.1 µM],-17,-17%,.
CCc1ccc2oc(-c3ccc(NC(=O)c4cccc(Cl)c4Cl)cc3)nc2c1,.,-27%[46.1 µM],-70*,13µM*,.
COc1cc(C=NNc2ncnc3c2cnn3Cc2ccccc2)ccc1O,.,7.9µM*,.,.,.
COc1ccc(NS(=O)(=O)c2cc(NC(=O)C3CC3)ccc2N2CCCCC2)cc1,11µM*,?,-101*,42%,?
COc1nc(-c2ccc(C)cc2)ccc1-c1noc(-c2ccc(C(C)(C)C)cc2)n1,.,18%[46.1 µM],-3,-18%,5%[46.1 µM]
Nc1nc(SCC(=O)Nc2ccc([N+](=O)[O-])cc2Br)n[nH]1,-9%,-1%,10,-11%,-21%
COc1ccc(-c2cc(C(F)(F)F)n3nc(C(=O)Nc4sc5c(c4C(=O)OC(C)C)CCC(C)C5)cc3n2)cc1 (stereo not drawn),.,10%[46.1 µM],-10,-18%,.
COc1ccc(/C=C2\SC(=S)N(CCCC(=O)Nc3ccccn3)C2=O)cc1OC,?,0%,-99*,?,-9%
Cc1ccc(Cl)cc1N1CCN(C(=O)Cc2cn(C)c3ccccc23)CC1,?,?,45,?,?
O=C(NC1CCCCCC1)c1ccc(Cl)c(S(=O)(=O)N2CCOCC2)c1,-18%,1%,23,5%,2%[46.1 µM]
Cc1ccc(-n2nc(C)c3nc(CCC(=O)Nc4cccc(C)c4C)c(=O)n(C)c32)cc1,.,?,3,-4%,.
CCCCNC(=O)C1C(c2ccc(C(F)(F)F)cc2)=Nc2ccccc2N1C(=O)c1ccc2nc(C)[nH]c2c1 (stereo not drawn),.,.,-86*,33%,.
CC1CCN(c2nc(-c3ccccc3O)nc3ccccc23)CC1,?,-4%,53,-15%,-23%
Cc1cc(C)nc(N2CCN(S(=O)(=O)c3ccc(F)cc3)CC2)n1,3%,.,-23,-23%,.
COc1ccc(-c2csc(C3=C(O)CN(Cc4ccc(Cl)cc4)C3=N)n2)cc1OC,11µM*,-19%,-33,-7%,-1%
Cc1cc(NC(=O)OC2CCCCC2)ccc1[N+](=O)[O-],?,?,50,30%,10µM*
Cn1c(=O)c2c(ncn2CCOc2ccc(Br)cc2)n(C)c1=O,10µM*,0%[46.1 µM],?,?,-24%[46.1 µM]
CCOc1ccc(NC(=O)C2CCN(S(=O)(=O)c3c(C)noc3C)CC2)cc1,-8%,.,4,-12%,.
CN(c1ccccc1)S(=O)(=O)c1ccc(Cl)c(C(=O)Nc2ccncc2)c1,?,.,-26,?,.
